Test results reported in PubChem BioAssay (NCATS).
Where “and” joins values, the source holds several entries; their conditions need not be identical. Equal entries are not always repeated. Records with an inconclusive call do not appear. Some structures have more than one record in an assay (separate samples or runs), and their calls can disagree. Calls of active or inactive are those of the source. Unless noted, calls come from the whole dose curve; as a rule, active = well fitted curve in the direction sought with a large enough effect; inconclusive = small, poorly fitted or top-dose-only effect, or another doubt; inactive = no such curve, though single readings can be large; an effect the other way counts as inactive or inconclusive.

What was measured:
[1] = target: Cellular tumor antigen p53 (Homo sapiens) (UniProt P04637); assay: Primary qHTS for small molecule compounds that upregulate eGFP-tagged delta133p53alpha (in N-terminal) cells. (AID 2060322); conditions: NCI-H358 eGFP-delta133p53alpha fluorescence, 24 h; activation: stronger effect = higher value; note: nearly all actives have a fitted effect of over 75% in size; note: potency is the fitted concentration of half-maximal effect;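 for activation: series mostly up to about 56 µM; 0% = DMSO vehicle and 100% = reference activator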
Outline: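 NCI-H358 cells pre-induced 24 h with 10 ng/ml doxycycline to express N-terminal eGFP-delta133p53alpha, then dosed 24 h at 37C without doxycycline; fixed, Hoechst-stained, GFP intensity by laser scanning cytometry, normalized to DMSO (0%) and 57.5 uM 5-azacytidine (100%).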

[2] = target: Cellular tumor antigen p53 (Homo sapiens) (UniProt P04637); assay: Primary qHTS for small molecule compounds that upregulate eGFP-tagged delta133p53alpha (in C-terminal) cells. (AID 2060324); note: potency is the fitted concentration of half-maximal effect
Outline: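 C-terminal eGFP-tagged delta133p53alpha NCI-H358 line; dox-induced (100 ng/ml, 24 h) then plated without dox; compounds pinned in titration, 24 h 37 °C/5% CO2; PFA fix, Hoechst nuclei; GFP by LSC.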

[3] = BET inhibitor-based combinations targeting novel dependencies in MECOM-rearranged (r) AML: HNT-34 cell line (AID 2202234); note: nearly all actives have a fitted effect of over 35% in size; note: potency is the fitted concentration of half-maximal effect
Outline: (§1)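 Cells at 500/well were exposed for 48 hr to MIPE v5.0 drugs as 11-point dose curves. Viability was read by CellTiter-Glo luminescence and normalized to DMSO and empty-well controls. Activity was expressed as AUC and per-cell-line Z-AUC.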

[4] = BET inhibitor-based combinations targeting novel dependencies in MECOM-rearranged (r) AML: AML-191 cell line (AID 2202236; note: nearly all actives have a fitted effect of over 35% in size; note: potency is the fitted concentration of half-maximal effect)
Outline: (§2)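 AML cell lines seeded at 500 cells/well, treated with 11-point dose curves for 48 h. Viability by CellTiter-Glo luminescence, normalised to DMSO and empty wells; activity expressed as AUC and per-cell-line Z-transformed AUC.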

[5] = BET inhibitor-based combinations targeting novel dependencies in MECOM-rearranged (r) AML: AML-194 cell line (AID 2202237; note: nearly all actives have a fitted effect of over 40% in size; note: potency is the fitted concentration of half-maximal effect)
Outline: as §2

[6] = target: Aldehyde dehydrogenase, mitochondrial (Homo sapiens) (UniProt P05091); assay: qHTS for Inhibitors of the Aldehyde Dehydrogenase Family (ALDH2) Confirmatory screens (AID 2061303; active = well fitted inhibition curve with a large enough effect; title and protocol of this record describe different tests; note: nearly all actives have a fitted effect of over 45% in size; note: potency is the fitted concentration of half-maximal effect)
[7] = qHTS for Inhibitors of the Aldehyde Dehydrogenase Family (ALDH1A2, ALDH1A3, ALDH2, ALDH3A1) (AID 2061307); note: nearly all actives have a fitted effect of over 50% in size; for Potency: test system not described further here; potency is the fitted concentration of half-maximal effect
[8] = target: Aldehyde dehydrogenase, mitochondrial (Homo sapiens) (UniProt P05091); assay: qHTS for Inhibitors of the Aldehyde Dehydrogenase Family (ALDH2) Primary screen (AID 2061308);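 note: plate controls were vehicle for no effect and reference inhibitor for full effect; nearly all actives have a fitted effect of over 55% in size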
[9] = target: Retinaldehyde dehydrogenase 3 (Homo sapiens) (UniProt P47895); assay: qHTS for Inhibitors of the Aldehyde Dehydrogenase Family (ALDH1A3) Confirmatory screens (AID 2061311); note: nearly all actives have a fitted effect of over 60% in size; note: potency is the fitted concentration of half-maximal effect
[10] = target: Retinaldehyde dehydrogenase 3 (Homo sapiens) (UniProt P47895); assay: qHTS for Inhibitors of the Aldehyde Dehydrogenase Family (ALDH1A3) Validation screen (AID 2061312); note: % is set by controls: 0 for no effect and ±100 for the full control effect; nearly all actives have a fitted effect of over 45% in size
[11] = target: Retinal dehydrogenase 2 (Homo sapiens) (UniProt O94788); assay: qHTS for Inhibitors of the Aldehyde Dehydrogenase Family (ALDH1A2) Confirmation screens (AID 2061314); note: nearly all actives have a fitted effect of over 65% in size; note: potency is the fitted concentration of half-maximal effect
[12] = target: Retinaldehyde dehydrogenase 3 (Homo sapiens) (UniProt P47895); assay: qHTS for Inhibitors of the Aldehyde Dehydrogenase Family (ALDH1A3) Primary screen (AID 2061315);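 note: plate controls were DMSO vehicle for no effect and reference inhibitor for full effect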
[13] = target: Aldehyde dehydrogenase 1A1 (Homo sapiens) (UniProt P00352); assay: qHTS for Inhibitors of the Aldehyde Dehydrogenase Family (ALDH1A1) Confirmatory screens (AID 2061316); note: nearly all actives have a fitted effect of over 65% in size; note: potency is the fitted concentration of half-maximal effect
[14] = target: Aldehyde dehydrogenase, mitochondrial (Homo sapiens) (UniProt P05091); assay: qHTS for Inhibitors of the Aldehyde Dehydrogenase Family (ALDH2) Validation screens (AID 2061302; active = well fitted inhibition curve with a large enough effect; title and protocol of this record describe different tests; note: potency is the fitted concentration of half-maximal effect)
[15] = BET inhibitor-based combinations targeting novel dependencies in MECOM-rearranged (r) AML: OCI-AML3 cell line (AID 2202232); conditions: Potency: OCI-AML3 viability; note: nearly all actives have a fitted effect of over 35% in size; note: potency is the fitted concentration of half-maximal effect
Outline: as §2

[16] = BET inhibitor-based combinations targeting novel dependencies in MECOM-rearranged (r) AML: MV-4-11 cell line (AID 2202233);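 note: plate controls were DMSO for no effect and blank wells for full effect; nearly all actives have a fitted effect of over 45% in size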
Outline: as §1

[17] = BET inhibitor-based combinations targeting novel dependencies in MECOM-rearranged (r) AML: UCSD-AML1 cell line (AID 2202235);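 note: series mostly up to about 46 µM; plate controls were DMSO vehicle wells for no effect and blank wells for full effect; nearly all actives have a fitted effect of over 40% in size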
Outline: as §1

[18] = BET inhibitor-based combinations targeting novel dependencies in MECOM-rearranged (r) AML: SET-2 cell line (AID 2202231); conditions: SET-2 AML cells viability, CellTiter-Glo luminescence, 48 h; viability: stronger effect = lower value, series mostly up to about 46 µM;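 note: plate controls were DMSO treated cells for no effect and wells without cells for full effect; nearly all actives have a fitted effect of over 35% in size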
Outline: as §2

Chain of Cellular tumor antigen p53 (Homo sapiens) (P04637 whole entry, looked up): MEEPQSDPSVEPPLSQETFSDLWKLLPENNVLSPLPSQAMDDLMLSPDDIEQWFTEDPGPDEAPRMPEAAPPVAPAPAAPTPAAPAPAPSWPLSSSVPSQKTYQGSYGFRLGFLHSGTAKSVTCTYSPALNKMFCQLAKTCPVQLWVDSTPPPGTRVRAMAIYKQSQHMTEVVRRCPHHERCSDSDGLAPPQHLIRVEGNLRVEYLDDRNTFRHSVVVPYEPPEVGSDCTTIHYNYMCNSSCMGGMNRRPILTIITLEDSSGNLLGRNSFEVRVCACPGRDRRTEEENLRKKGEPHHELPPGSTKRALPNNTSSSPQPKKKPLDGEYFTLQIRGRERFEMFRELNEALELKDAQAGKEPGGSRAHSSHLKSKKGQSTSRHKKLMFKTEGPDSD

COc1ccc(Br)cc1S(=O)(=O)NC(=O)/C=C/c1ccccc1Cc1ccc2ccccc2c1
inactive: activation [1] -15.8% | Potency [2]

C[C@H]1c2cccc(O)c2C(O)=C2C(=O)[C@]3(O)C(O)=C(C(N)=O)C(=O)[C@@H](N(C)C)[C@@H]3[C@@H](O)[C@@H]21
inactive: activation [1] -2.21%
active: Potency [1] 15.5 µM and 2.73 µM | Potency [3] 18.6 µM | Potency [4] 26.3 µM | Potency [5] 23.5 µM

CC1=C(CC(=O)O)c2cc(F)ccc2/C1=C\c1ccc(S(C)=O)cc1 (stereo unspecified)
inactive: activation [1] 19.2% and 25% | Potency [2]

COC(=O)C1=C(C)NC(C)=C(C(=O)OC)C1c1ccccc1[N+](=O)[O-]
inactive: activation [1] -16.4% and -36.9% | Potency [2]

CCOC(=O)c1cnc2c(cnn2CC)c1NN=C(C)C
inactive: Potency [6] | Potency [7]

Cc1cc(N)c2ccccc2[n+]1CCCCCCCCCC[n+]1c(C)cc(N)c2ccccc21
inactive: Potency [6] | Potency [7] | Potency [8] | Potency [9] | Potency [10] | Potency [11] | Potency [12] | Potency [13]

CN1CCN(CC(=O)N2c3ccccc3C(=O)Nc3cccnc32)CC1
inactive: activation [1] -10% and 3.74% | Potency [2] | Potency [14] | Potency [6] | Potency [7] | Potency [9] | Potency [11] | Potency [13]

COc1ccc(/C=C/c2nc(NCCCN(C)C)c3ccccc3n2)cc1
inactive: activation [1] -29.6% | Potency [2] | Potency [14] | Potency [7]

N.N.N.N.N.N.N.N.N.N.N.N.N.N.O.O.[Ru+4].[Ru+5].[Ru+5]
inactive: activation [1] 4.58% | Potency [2] | Potency [14] | Potency [6] | Potency [7] | Potency [13]

CC(C(O)c1ccc(O)cc1)N1CCC(Cc2ccccc2)CC1 (stereo unspecified)
inactive: activation [1] -5.02% and -1% and -19.5% | Potency [2] | Potency [14] | Potency [8] | Potency [10] | Potency [12]

CCCn1cnc2c1c(=O)n(CCCCC(C)=O)c(=O)n2C
inactive: activation [1] 0.837% and -17.3% | Potency [2] | Potency [14] | Potency [6] | Potency [7] | Potency [9] | Potency [10] | Potency [11] | Potency [13]

c1ccc(C(NCCNC(c2ccccc2)c2ccccc2)c2ccccc2)cc1
inactive: activation [1] -16.9% | Potency [2] | Potency [14] | Potency [6] | Potency [7] | Potency [9] | Potency [11] | Potency [13]

Brc1ccc([C@H]2CN3CCSC3=N2)cc1
inactive: activation [1] -4.33% and 7.97% | Potency [2] | Potency [14] | Potency [6] | Potency [7] | Potency [9] | Potency [10] | Potency [11] | Potency [12] | Potency [13]

O=C(O)c1ccccc1Nc1cccc(OCc2ccc3ccccc3n2)c1
active: Potency [7] 7.98 µM
inactive: activation [1] -13.1% | Potency [2] | Potency [14] | Potency [10]

Cc1cc(O)c2c(c1)C(=O)c1cc(O)cc(O)c1C2=O
active: Potency [2] 26.9 µM | Potency [14] 3.16 µM | Potency [6] 0.712 µM | Potency [9] 11.3 µM | Potency [11] 6.34 µM | Potency [13] 2.52 µM | Potency [15] 9.34 µM | Potency [4] 16.6 µM
inactive: activation [1] -1.13% and -38% | Potency [16] | Potency [17]

CN(CCCOc1ccc(Cc2ccccc2)cc1)CCC(=O)O
inactive: activation [1] -0.922% and -7.16% | Potency [2] | Potency [14] | Potency [6] | Potency [7] | Potency [9] | Potency [10] | Potency [12]

CC1=C(C)C(=O)C(CCCCC#CCCCC#CCO)=C(C)C1=O
active: Potency [14] 5.01 µM | Potency [6] 4.49 µM | Potency [7] 7.12 µM | Potency [9] 0.504 µM | Potency [13] 1.27 µM
inactive: activation [1] 18.6% and 0.426% | Potency [2]

O=NN(CCCl)C(=O)NCCCl
active: Potency [6] 15.8 µM | Potency [9] 12.7 µM | Potency [13] 22.5 µM
inactive: activation [1] -1.09% and 45.2% | Potency [2] | Potency [14] | viability [18] 104% | Potency [15] | Potency [16] | Potency [3] | Potency [17] | Potency [4] | Potency [5]
